This is a sample that favours compounds with a hit; in the whole collection about 6.5% have one here.
HCMV inh: inhibitors of human cytomegalovirus; HFF cells, HCMV-luciferase reporter, 72 h; active compounds read low; activity change, negative = inhibition, % at 57.5 µM; 4.5% of 410,000 active; in the data active = activity change below about -60%; inconclusive = no clear call, values can overlap the other calls; inactive = above about -39%
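Inhibition of viral replication was scored as loss of reporter luminescence in HFFs infected with HCMV-luciferase (MOI 1 PFU/cell) for 72 h; compounds tested at 2 doses, normalized to buffer and Salinomycin controls.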
VACV mCherry inh: vaccinia inhibition (mCherry reporter). Potency, µM (doses to about 36.5 µM), without a hit: top-dose activity change, negative = inhibition, usual class: inhibitors. 0.63% of 310,000 active. Vaccinia virus mCherry reporter infection, fluorescence; calls by dose curve; tested in A549 cells; note: potency is the fitted concentration of half-maximal effect; nearly all actives have a fitted effect of over 35% in size
Lassa entry inh: Lassa virus entry inhibition. 1.2% of 300,000 active. AID 540256. Lassa virus pseudotype entry inhibition, cell reporter. Potency, µM (doses to about 37.9 µM), inactives show at the top dose activity change, negative = inhibition, most hits filed as inhibitors; calls by dose curve; tested in HEK293 cells; note: potency is the fitted concentration of half-maximal effect; nearly all actives have a fitted effect of over 50% in size
FMDV inh: antivirals against foot and mouth disease virus; Potency, µM (highest dose often 57.9 µM), without a hit: top-dose activity change, negative = inhibition, usual class: inhibitors; FMDV antiviral cell-based qHTS; 1.2% of 410,000 active; calls by dose curve; tested in HEK293T cells; note: read-out not given here; potency is the fitted concentration of half-maximal effect; nearly all actives have a fitted effect of over 45% in size
VACV Venus inh: inhibitors of vaccinia virus (Venus reporter); Vaccinia virus Venus reporter expression, fluorescence; 0.46% of 330,000 active; Potency, µM (series often up to 36.5 µM), for inactives: at the highest dose activity change, negative = inhibition, hits mostly inhibitors; calls by dose curve; tested in A549 cells; note: potency is the fitted concentration of half-maximal effect; nearly all actives have a fitted effect of over 30% in size
Marburg entry inh: Marburg virus entry inhibition. Potency, µM (highest dose often 37.8 µM), without a hit: at the top dose activity change, negative = inhibition, usual class: inhibitors. Marburg virus pseudotyped entry inhibition, cell reporter. AID 540276. 1.8% of 300,000 active; calls by dose curve; tested in HEK293 cells; note: potency is the fitted concentration of half-maximal effect
The depositor's hits bear a star; i = inactive; ? = inconclusive; . = no result given; + = active, no number; ! = a repeat was not active; [ ] = dose if it differs, or a comment. % is set by controls: 0 for no effect and ±100 for the full control effect.

SMILES	HCMV inh	VACV mCherry inh	Lassa entry inh	FMDV inh	VACV Venus inh	Marburg entry inh
C[C@H]1[C@@H](NS(=O)(=O)c2cc(Cl)cc(Cl)c2)CC[C@@]23CCCN2C(=O)CCC[C@@H]13	-5	.	.	.	.	.
COc1ccccc1OCCn1c(CCNC(=O)C2CCCCC2)nc2ccccc21	.	11%	.	.	-9%	.
CC(C)C(=O)N1CCN(c2ccccc2NC(=O)c2ccc([N+](=O)[O-])o2)CC1	-73*	11µM*	-24%[46.1 µM]	0%	?	-26%[46.1 µM]
c1ccc(CNc2nc(NCc3ccccc3)c3ccccc3n2)cc1	.	-13%[7.34 µM]	10µM*	?	-13%[7.34 µM]	?
O=C1[C@@H]2CC=C(Cl)C[C@H]2C(=O)N1CNc1ccccn1	.	.	.	.	.	8%
CN1CC2(Cc3cc([N+](=O)[O-])ccc31)C(=O)OC(C)(C)OC2=O	.	-15%	.	.	-19%	.
O=C(CSc1n[nH]c(-c2cccs2)n1)N1CCN(S(=O)(=O)c2ccc3ccccc3c2)CC1	-37	-27%	?	22µM*	?	?
C(=N\Nc1nc(Nc2ccccc2)nc(N2CCOCC2)n1)/c1c[nH]c2ccccc12	1	.	?	3%	.	0.073µM*
CCc1nc2c(OCc3ccc(Cl)cc3)cccn2c1N(C)C(=O)c1ccccc1F	-63*	-21%	.	-20%	-12%	.
COc1cc2ccnc(C=O)c2cc1OC	.	i	.	?	-5%	.
O=C1NC(=S)N/C1=C/c1cccc([N+](=O)[O-])c1	-22	-2%	11%	-2%	-3%	1%[46.1 µM]
Cc1ccc(C)c(N2CCN(C3(c4ccccc4)C(=O)c4ccccc4C3=O)CC2)c1	-18	-15%	8%[46.1 µM]	-12%	-10%	-2%[46.1 µM]
O=S1(=O)N[C@@H](Cc2ccccc2)COc2cccc(N3CCCCC3)c21	5	.	4%[46.1 µM]	.	.	.
CCOc1ccc(NC(=O)CN2C(=O)CSc3ccc(S(=O)(=O)N4CCCC4)cc32)cc1	+	.	.	-1%	.	.
CCCC(C)NC(=O)COc1ccc(Sc2ccc(OCC(=O)NC(C)CCC)cc2)cc1 (stereo not given)	-72*	?	?	?	-23%	?
COc1ccc(Cl)cc1N1C(=O)/C(=C/c2sccc2C)N=C1SCC(=O)NC1CC1	52	i	?	-11%	-10%	10µM*
O=C(NCCCN1CCOCC1)c1cc2c(=O)[nH]c3ccccc3c2s1	78	-14%	2%	-18%	-5%	10µM*
CCN(CC)S(=O)(=O)c1ccc2c(c1)c(=O)c(C(=O)NCCOC)cn2C	14	.	-1%	1%	.	-8%
CCCN1C/C(=C/c2ccc3c(c2)OCO3)C(=O)/C(=C/c2ccc3c(c2)OCO3)C1	3	?	?	18µM*	?	?
O=C(O)CCCn1c(O)c(C=C2N=c3ccccc3=N2)sc1=S	?	.	.	-29%	.	.
Cc1ccc(-n2[nH]c(C)c(/C=N/Nc3ccc([N+](=O)[O-])cc3[N+](=O)[O-])c2=O)cc1C	-40	-24%	?	10µM*	-23%	3%
CCN=C1NN=C(c2cc(C)n(Cc3ccco3)c2C)CS1	-84*	i	?	0.079µM*	1%	?
CSc1nc(Nc2ccc(Cl)cc2)c(C#N)c(=O)[nH]1	48	-15%	-6%	-18%	-9%	-1%
COc1cccc(-c2nc(SC(C(C)=O)C(=O)N(C)C)c3c(=O)n(C)c(=O)n(C)c3n2)c1 (stereo not given)	-12	-3%	-7%[46.1 µM]	7%	-13%	.
CCc1ccccc1NC(=O)CSc1nc2ncccc2o1	11	-10%	14%[46.1 µM]	-6%	-20%	.
SMILES	HCMV inh	VACV mCherry inh	Lassa entry inh	FMDV inh	VACV Venus inh	Marburg entry inh
CC1(Cc2ccc(F)cc2)C(=O)Nc2ccc(-c3cccnc3)cc21 (stereo not given)	-64*	-18%	.	0%	-8%	.
Cc1ccc(NC(=O)c2oc3ccccc3c2NC(=O)C2CCCO2)cc1C (stereo not given)	-82*	-18%	?	10%	3%	?
Brc1ccc(C2C=Cc3ccccc32)cc1 (stereo not given)	.	35%	.	.	12%	.
O=C(Nc1ccc2c(c1)OCO2)c1ccc2c(c1)OCO2	8	-16%	?	-24%	-6%	?
CC1(C)Cc2c(sc3c2c(N)nc(=S)n3Cc2ccccc2)CO1	-31	.	.	.	.	.
C=CS(=O)(=O)N[C@@H](CSSC[C@H](NS(=O)(=O)C=C)C(=O)OC)C(=O)OC	-25	.	8%[46.1 µM]	.	.	.
CC1(Cc2ccccc2OC(F)(F)F)C(=O)Nc2ccc(OC(F)(F)F)cc21 (stereo not given)	-76*	-3%	.	?	-21%	.
CC(C)c1cccc(-c2ccc3c(c2)S(=O)(=O)c2cccc(C(=O)NCc4ccccc4Cl)c2C3=O)c1	.	?	.	-28%	13µM*	.
Cc1ccc(CCNC(=O)CN2C(=O)COc3ccc(S(=O)(=O)N4CCC(C)CC4)cc32)cc1	?	-16%	-16%[46.1 µM]	-1%	-15%	.
O=C(N/N=C/c1cccnc1)c1cc(-c2ccccc2)nc2ccccc12	2	-12%	-20%[46.1 µM]	-10%	3%	4µM*
CCC1Sc2ccc(S(=O)(=O)Nc3ccc(OC)c(OC)c3)cc2NC1=O (stereo not given)	-76*	-11%	?	-21%	-11%	?
CC1CN(CCC(=O)N2CCCC(C(=O)c3nccn3C)C2)Cc2cc(Cl)ccc2O1 (stereo not given)	.	-17%	.	-9%	-6%	.
COc1ccc(OC)c(N2C(=O)/C(=C/c3ccco3)C(=O)NC2=S)c1	.	2%	-8%	-28%	9%	10µM*
C=C1C=C(C(F)F)n2ncc(C(=O)NCc3ccc(OC)cc3)c2N1	.	1%	.	.	-11%	.
CCN(CC)c1nn2c(=O)c(C(=O)NCc3ccc(OC)cc3OC)cnc2s1	-10	-13%	29%[46.1 µM]	-10%	-14%	.
Nc1c(C(=O)Nc2cccc(F)c2)nnn1-c1ccc2c(c1)OCCO2	135	-17%	4µM*	-18%	-13%	?
CCOc1ccccc1NC(=O)CCc1c(C)nc2cc(-c3ccccc3)nn2c1C	-30	-11%	-2%[46.1 µM]	-29%	-2%	9%[46.1 µM]
COc1ccccc1CCn1cnc(-c2ccc(F)cc2F)c1CC(C)C	-84*	.	.	.	.	.
C#CCCCON=C1C[C@@H](O)[C@H](O)[C@H]2[C@@H]3C(=O)N(C[C@@H]4CCCO4)C(=O)[C@@H]3CC[C@H]12	.	.	-11%[14.3 µM]	.	.	4%[14.2 µM]
COc1cc(=O)n2c(c1C(=O)N(C)Cc1cscn1)CCN(C(=O)c1ccc(C)c(C)c1)CC2	.	-13%	.	24%	-4%	.
Cn1c(SCC(=O)N2CCN(c3ccccc3)CC2)nnc1-c1cc2ccccc2o1	-66*	.	-20%	3.5µM*	.	?
COc1ccc(-n2c(-c3ccc(Br)cc3)c[n+]3c2SC(C)C3)cc1 (stereo not given)	-96*	-15%	?	?	-18%	?
O=C(Nc1cccc(S(=O)(=O)N2CCOCC2)c1)c1ccc2c(=O)n3c(nc2c1)CCCCC3	-84*	?	?	?	?	?
Cc1ccc(-n2nc3ccc(N)cc3n2)cc1	63	-10%	11µM*	11%	-5%	?

Screens: PubChem, National Center for Advancing Translational Sciences (NCATS)
